High-throughput results (PubChem BioAssay)
The list is not random: actives were taken first. Their share in the collection is about 5.9%.
ATXN2 expr inh = Primary qHTS for Inhibitors of ATXN expression; Potency, µM (top dose mostly 57 µM), usual class: inhibitors; HEK-293 ATXN2-luciferase reporter, luminescence, 24 h; 360,000 tested, 0.72% active; note: nearly all actives have a fitted effect of over 55% in size
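qHTS (up to 57 uM final) was run with 24 h compound exposure of reporter cells at 37 °C. Each well was multiplexed: SteadyGlo luminescence measured ATXN2-luciferase expression after a fluorogenic Gly-Phe-AFC viability readout (25 uM final).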
KB-3-1 cytotox = qHTS assay for MDR1-selective chemotherapeutics: Primary screen using the parental adenocarcinoma cell KB-3-1; Potency, µM (top dose mostly 46.1 µM), usual class: cytotoxic; 400,000 tested, 1.4% active; AID 1347075, 2019; KB-3-1 viability, CellTiter-Glo ATP luminescence, 72 h; note: nearly all actives have a fitted effect of over 60% in size
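Cytotoxicity measured as CellTiter-Glo luminescence after 72 h at 37 C. Compound titrations were pinned onto drug-naive KB-3-1 parental adenocarcinoma cells grown in DMEM with 10% FBS, and normalized data fitted to concentration-response curves.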
KB-V1 cytotox = qHTS assay for MDR1-selective chemotherapeutics: Primary screen using the drug-selected MDR subline cells KB-V1 | KB-V1 MDR cells viability, CellTiter-Glo, 72 h | Potency, µM (top dose mostly 46.1 µM), actives largely listed as cytotoxic | 400,000 tested, 3.4% active | AID 1347076, 2019; note: nearly all actives have a fitted effect of over 60% in size
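Cytotoxicity toward P-gp-expressing KB-V1 cells was determined as loss of CellTiter-Glo luminescence after 72 h at 37 degrees C. Compounds were tested in quantitative HTS format across a concentration range, with curves fitted to normalized data.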
TGFb SMAD3 inh = qHTS for Inhibitors of TGF-b | AID 588855, 2011 | HepG2 CAGA-GFP TGF-b/SMAD3 reporter, GFP fluorescence, 18 h; TGF-beta stimulated, 500 pg/mL final | 410,000 tested, 1.2% active | Potency, µM (doses to about 46.1 µM), most hits filed as inhibitors; note: nearly all actives have a fitted effect of over 65% in size
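HEPG2 CAGA-GFP, 1000 cells/well; 2 h settle, 37 C; cpd via pin tool; TGF-b 500 pg/mL final; 18 h, 37 C; GFP imaging ex488/em500-530; %Activity normalised to -TGF-b and +DMSO controls; CRC fit, curve class.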
HepG2 viability = qHTS for Inhibitors of TGF-b: Cytotox Counterscreen. HepG2 CAGA-GFP viability, ATP luminescence, 18 h. Potency, µM (highest dose often 46.1 µM), hits mostly cytotoxic. 410,000 tested, 0.76% active
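CellTiter-Glo luminescence gave cytotoxicity after 18 hours at 37 degrees C. The cells were HepG2 CAGA-GFP in 1% FBS DMEM, stimulated with 500 pg/mL TGF-beta after compound addition. %Activity was normalised to no-cell wells (complete cell-killing) and DMSO (no toxicity), and curves were fitted and classified.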
S2 tox = Viability Counterscreen for Primary qHTS for Inhibitors of ATXN expression | S2 cells (HEK-293 line with an ATXN2-luciferase reporter) viability, CellTiter-Fluor protease fluorescence, 24 h | Potency, µM (highest dose often 56.7 µM), hits mostly cytotoxic | 400,000 tested, 0.49% active; note: nearly all actives have a fitted effect of over 40% in size
A number is an active result; ! = not confirmed by another sample. Calls come from the whole dose curve; as a rule, active = well fitted curve in the direction sought with a large enough effect; inconclusive = small, poorly fitted or top-dose-only effect, or another doubt; inactive = no such curve, though single readings can be large; an effect the other way counts as inactive or inconclusive.

COCc1ccc(C(=O)N2CCOc3c(cc(-c4cc(C)c5cccc(OC)c5n4)cc3OC)C2)o1 was read as S2 tox inactive.
For Oc1ccc(C=NNC(=S)Nc2ccccc2)nc1 the results were KB-3-1 cytotox 16.4µM, KB-V1 cytotox inactive, TGFb SMAD3 inh inactive, HepG2 viability inactive and S2 tox inactive.
Screening COc1ccccc1CNC(=O)[C@H](CCSC)NC(=O)[C@@H]1Cc2ccccc2CN1 returned ATXN2 expr inh inactive, KB-3-1 cytotox inconclusive, KB-V1 cytotox inactive, TGFb SMAD3 inh inactive, HepG2 viability inactive and S2 tox inactive.
`Cc1ccccc1C(=O)N1CCN(c2ccc(NC(=S)NC(=O)c3ccco3)cc2)CC1` gave KB-3-1 cytotox inconclusive, KB-V1 cytotox inactive, TGFb SMAD3 inh inconclusive, HepG2 viability inactive and S2 tox 14.1µM.
For CCc1ccc(NC(=O)Cn2c(=O)n(CCCCC(=O)NCCc3ccc(Cl)cc3)c(=O)c3ccccc32)cc1 the results were ATXN2 expr inh inactive, KB-3-1 cytotox inactive, KB-V1 cytotox inactive, TGFb SMAD3 inh inactive, HepG2 viability inactive and S2 tox inactive.
For Cn1cnc(S(=O)(=O)N2CCC(C(=O)NCc3ccc(F)cc3)CC2)c1 the results were TGFb SMAD3 inh inactive and HepG2 viability inactive.
Screening CCOC(=O)c1sc2nc(CSc3ccccc3)nc(N3CCC(C(N)=O)CC3)c2c1C returned ATXN2 expr inh inconclusive, KB-3-1 cytotox inactive, KB-V1 cytotox inconclusive, TGFb SMAD3 inh inconclusive, HepG2 viability inactive and S2 tox inconclusive.
For CCn1nc(C)c(CN2Cc3ccccc3OC(c3ccccc3OC)C2)c1C (stereo not drawn) the results were S2 tox inactive.
Screening CCOC(=O)C1=C(C)NC(SC)=C(C#N)C1CC(C)C (stereo not drawn) returned ATXN2 expr inh inactive, KB-3-1 cytotox 4.1µM, KB-V1 cytotox 5.2µM, TGFb SMAD3 inh inconclusive, HepG2 viability inactive and S2 tox inconclusive.
For O=C(C[C@H]1C(=O)N(c2ccccc2)C[C@@H]1Cc1ccccc1)Nc1ccccc1 the results were ATXN2 expr inh inactive, KB-3-1 cytotox 23.1µM!, KB-V1 cytotox 9.2µM!, TGFb SMAD3 inh inactive, HepG2 viability inactive and S2 tox inactive.
COc1ccc(/C=C/c2ccc3cccc(O)c3n2)cc1Br was read as KB-3-1 cytotox inconclusive, KB-V1 cytotox inactive, TGFb SMAD3 inh inactive, HepG2 viability inactive and S2 tox inactive.
CC(NC(=O)CCl)c1ccc(Cl)c(Cl)c1 (stereo not drawn) was read as ATXN2 expr inh inconclusive, KB-3-1 cytotox inconclusive, KB-V1 cytotox inactive, TGFb SMAD3 inh inconclusive, HepG2 viability 17.8µM and S2 tox inconclusive.
O=C(c1ccc(COc2ccc3ccccc3c2)o1)N1N=C(C(F)F)CC1(O)C(F)F (stereo not drawn) was read as ATXN2 expr inh inactive, KB-3-1 cytotox inactive, KB-V1 cytotox inconclusive, TGFb SMAD3 inh 11µM, HepG2 viability inactive and S2 tox inactive.
For CC(/C=C/c1ccccc1F)=N\NC(=O)c1cccc(F)c1 the results were ATXN2 expr inh inconclusive, KB-3-1 cytotox inconclusive, KB-V1 cytotox 21µM, TGFb SMAD3 inh inactive, HepG2 viability inactive and S2 tox inconclusive.
Screening COc1ccccc1N1CCN(C(=O)c2cnc(N3CCCCC3)c3ccccc23)CC1 returned TGFb SMAD3 inh inconclusive and HepG2 viability inactive.
CCc1ccccc1NC(=O)Cn1c(=O)n(Cc2ccc3c(c2)OCO3)c(=O)c2ccc(C(=O)NC3CCCCC3)cc21 was read as ATXN2 expr inh inactive, KB-3-1 cytotox inactive, KB-V1 cytotox inactive, TGFb SMAD3 inh inactive, HepG2 viability inactive and S2 tox inactive.
Screening Cc1ccc(S/C=C\C(=O)c2ccccc2)cc1 returned ATXN2 expr inh inconclusive, KB-3-1 cytotox inactive, KB-V1 cytotox inconclusive, TGFb SMAD3 inh inconclusive, HepG2 viability inactive and S2 tox 22µM.
Screening COc1ccccc1NC(=O)Cn1cnc2c(cnn2-c2ccc(C)c(C)c2)c1=O returned ATXN2 expr inh inactive, KB-3-1 cytotox inactive, KB-V1 cytotox 13µM, TGFb SMAD3 inh inactive, HepG2 viability inactive and S2 tox inactive.
For CCN(C(=O)c1cnc(N2CCOCC2)c2ccccc12)c1cc(C)ccc1C the results were KB-3-1 cytotox inactive, KB-V1 cytotox inactive, TGFb SMAD3 inh inconclusive and HepG2 viability inactive.
For Cc1cc(C=C2C(=O)c3ccccc3C2=O)c(C)n1-c1ccc(Cl)cc1 the results were ATXN2 expr inh inactive, KB-3-1 cytotox inconclusive, KB-V1 cytotox 16µM, TGFb SMAD3 inh inactive, HepG2 viability inactive and S2 tox inactive.
For COc1ccc(CCC(=O)N2CCN(S(=O)(=O)c3ccc(OC(F)(F)F)cc3)CC2)cc1 the results were ATXN2 expr inh inactive, KB-3-1 cytotox inactive, KB-V1 cytotox 16µM, TGFb SMAD3 inh inactive, HepG2 viability inactive and S2 tox inactive.
CCCOc1c(OC)cccc1C1CC(=O)Nc2cc3c(cc21)OCCO3 (stereo not drawn) was read as ATXN2 expr inh inactive, KB-3-1 cytotox inconclusive, KB-V1 cytotox inconclusive, TGFb SMAD3 inh inconclusive, HepG2 viability inactive and S2 tox inconclusive.
For COc1ccc(CCN(C)Cc2cc(-c3cncnc3)ccc2O)cc1OC the results were S2 tox inactive.
Screening O=[N+]([O-])c1cc(F)c2cccnc2c1O returned KB-3-1 cytotox inconclusive, KB-V1 cytotox inactive, TGFb SMAD3 inh inconclusive, HepG2 viability 15.8µM and S2 tox inconclusive.
Screening Cc1ncc2c(c1CNC(=O)c1ccc3c(c1)OCO3)CCN(C(=O)c1scc3c1CCCC3)C2 returned S2 tox inactive.
